Test results as given in PubChem BioAssay (NCATS).
Inconclusive results are not listed. Calls of active or inactive are those of the source. Calls follow the shape of the dose curve; as a rule, active = well fitted cell-killing curve with a large enough effect; inconclusive = small, poorly fitted or top-dose-only effect, or effect the other way; inactive = flat fitted curve, though single readings scatter.

Legend:
Test in all cases: Primary qHTS to identify gynecologic anti-cancer compounds using libraries of approved drugs and bioactive compounds (AID 1345084); also: nearly all actives have a fitted effect of over 55% in size
Settings in all cases: Gynecologic cancer cell panel viability, ATPlite luminescence, 48 h; series mostly up to 57.5 µM
[1] = test system: SKOV3
How it was run: (§1)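 Cell viability after 48 h drug treatment, ATPlite luminescence readout; five doses.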

[2] = test system: Tov-21-G
How it was run: as §1

[3] = test system: Tov112D
How it was run: as §1

Measured: Potency

O=[N+]([O-])c1ccc(Oc2ccc3c(c2)CCC(c2ccccc2)O3)nc1 (stereo not given)
inactive: [1] | [2] | [3]

COc1ccc(-c2csc(NC(=O)[C@H]3CCCCN3S(=O)(=O)c3ccc(C)cc3)n2)cc1
inactive: [1] | [2] | [3]

CCCCOC(=O)NS(=O)(=O)c1sc(CC(C)C)cc1-c1ccc(Cn2ccnc2)cc1
inactive: [1] | [2] | [3]

CCC/C=C/C=C/C1CC(O)C2(O)C(=O)OCC12 (stereo not given)
inactive: [1] | [2] | [3]

CN(C)[C@@H]1CCc2[nH]c3ccc(NC(=O)c4ccc(F)cc4)cc3c2C1
inactive: [1] | [2] | [3]
